Reference: PubChem BioAssay (NCI)
About 83,000 compounds went through this panel and 20% of them were active in at least one assay; those are over-represented in the sample as a whole.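 Treatment: one concentration, 48 hours, 96-well format. Scoring: percent growth, with anything below 10 considered active.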 A number with no mark means an inactive call. Activity calls are given as the source filed them.

These compounds were tested on UACC-257 melanoma (assay: NCI-60 one-dose screen, 48 h (100 = growth as untreated, 0 = no growth, -100 = all killed)). Details: 10 µM unless noted.

First: COc1ccc2c(c1)OC13Oc4cc(OC)ccc4C=C1CCCCC3=C2
Second: C=C1C(=O)O[C@H]2[C@H]1CC/C(COC(=O)/C=C/c1cccnc1)=C\CC[C@@]1(C)O[C@@H]21
The growth of the first is higher: 78.6% for the first, 28.9% for the second.

Compound `COC1=CC2C=C(C3N(c4ccccc4)NC(=O)[C@@H]4CCCN34)C(=O)NC2C=C1` (stereo not given in full) has a growth of 108%.

What follows are compounds tested on M14 melanoma in the same assay as above. Details: 10 µM unless noted.

Compared with `CCOC(=O)C(=Cc1c(-c2ccccc2)[nH]c2ccccc12)C(=O)OCC`, `O=C(/C(=C\c1c(-c2ccccc2)[nH]c2ccccc12)S(=O)(=O)c1ccccc1)c1ccccc1` is higher in growth: 47.8% for the first, 49.7% for the second.

Compared with `COc1ccc(C2=NN(c3ccc(S(N)(=O)=O)cc3)C(c3ccc(Cl)cc3)C2)c(O)c1` (stereo not given), `CCCCc1nc(Cl)c(C2CC(c3ccc(Cl)cc3)=NN2c2cc(Cl)cc(Cl)c2)[nH]1` (stereo not given) is higher in growth: 51.3% for the first, 93.6% for the second.

Compared with `CCOC(=O)C1=C(C)n2nc(CC#N)c(C#N)c2NC1c1ccc(Cl)cc1` (stereo not given), `CCOC(=O)c1c(C)nc2c(c1N)/C(=C/c1cccs1)C(=O)N2Cc1ccccc1` is lower in growth: 91.2% for the first, 73.8% for the second.

First: CCOC(=O)c1sc(/N=C2\NC(=O)/C(=C/c3ccc(N4CCN(C)CC4)cc3)S2)nc1C
Second: COC(=O)/C=C1\SC(=Nc2cccc(OC)c2)N(CCc2c[nH]c3ccccc23)C1=O
The growth of the first is higher: 108% for the first, 64.9% for the second.

Going from `CC(C)NS(=O)(=O)c1cccc(-c2ccc3c(=O)n(CCCN)c4c(c3c2)C(=O)c2ccccc2-4)c1` to `N#Cc1ccc(C2C3=C(CCCC3=O)OC3=C2C(=O)c2ccccc2C3=O)cc1` (stereo not given), the growth falls from 115% to 81.8%.

Compared with `COc1cc2nc3c(=O)n(CCN(C)C)cnn3c(=O)c2cc1OC`, `COc1cc(-c2cn(-c3ccc(Cl)c(Cl)c3)c(=O)[nH]2)cc(OC)c1OC` is lower in growth: 95.5% for the first, 95.2% for the second.

Going from `COc1ccc(/C(=N\O)c2cc(C)c(OC)c(C)c2)cc1O` to `COc1ccc2cc(/C=C3\N=C(c4cc(OC)c(OC)c(OC)c4)OC3=O)c(OC)nc2c1`, the growth rises from 13.6% to 111%.

Compared with `COc1cc(C2=NN(c3ccccc3)C(c3cccc(Nc4ccnc5cc(C(F)(F)F)ccc45)c3)C2)cc(OC)c1OC` (stereo not given), `C=CCn1c(SCC(=O)Nc2ccc(C(=O)/C=C/c3ccc(Cl)cc3)cc2)nnc1-c1cc(OC)c(OC)c(OC)c1` is higher in growth: 92.9% for the first, 93.9% for the second.

Going from `Nc1c(C(=O)Nc2ccccn2)sc2nc3c(cc12)CCCC3` to `Nc1c(C(=O)Nc2ccccn2)sc2nc3c(cc12)CCCCC3`, the growth falls from 18% to 10.8%.

Compared with `C=CCn1c(SCC(=O)Nc2ccc(C(=O)/C=C/c3cc(OC)c(OC)c(OC)c3)cc2)nnc1-c1ccc(Cl)cc1`, `O=C(O)c1cn(C2CC2)c2cc(N3CCN(C(=O)CSc4nnc(-c5ccc(Cl)cc5)n4-c4ccccc4)CC3)c(F)cc2c1=O` is higher in growth: 12.6% for the first, 109% for the second.

Compared with `Cc1cc(C)c2nc(Nc3nc(C)c(C)c(=O)[nH]3)nc(C)c2c1`, `Cc1cnc(SCc2ccc(Cl)cc2Cl)nc1Nc1ccc(Cl)c(Cl)c1` is higher in growth: 13.7% for the first, 98.7% for the second.

Going from `O=C1Nc2ccc(Br)cc2/C1=N\N=C/c1cn(Cc2ccccc2)c2ccccc12` to `O=C1[C@@H](OS(=O)(=O)CC(F)(F)F)[C@H](c2ccc(F)cn2)N1c1cc2c3ccccc3ccc2c2ccccc12`, the growth falls from 106% to 72.9%.

Compared with `COc1cc(-c2nn(-c3ccc(Br)cc3)cc2CO)ccc1O`, `COc1ccc2c(c1)OC13Oc4cc(OC)ccc4C=C1CCCCC3=C2` is lower in growth: 102% for the first, 90.4% for the second.

Compared with `CCCCc1ccc(N=Nc2ccc(OCC[N+](C)(C)C)cc2)cc1`, `O=C1NN(c2ccccc2)C(c2ccc3c(c2)OCO3)N2CCC[C@@H]12` (stereo not given in full) is higher in growth: 25.8% for the first, 96.6% for the second.

Compared with `C=C(C)[C@@H]1CC[C@]2(C(=O)O)CC[C@]3(C)[C@H](CC[C@@H]4[C@@]5(C)C[C@@H](CC#Cc6ccccc6C)C(=O)C(C)(C)[C@@H]5CC[C@]43C)[C@@H]12`, `C=C1C(=O)O[C@H]2[C@H]1CC/C(COC(=O)/C=C/c1cccnc1)=C\CC[C@@]1(C)O[C@@H]21` is lower in growth: 40.6% for the first, 26.3% for the second.

`COC1=CC2C=C(C3N(c4ccccc4)NC(=O)[C@@H]4CCCN34)C(=O)NC2C=C1` (stereo not given in full) was tested, and the growth was 101%.

With `COc1ccc(-c2cc(-c3nnc(SCC(=O)Nc4ccc(C(C)=O)cc4)o3)c3ccccc3n2)cc1` the growth was 5.23% (active).
For `Sc1cccc2cccnc12`, the growth was -3.55% (active).
With `COc1ccc2[nH]c(=O)c(/C=C/C(=O)/C=C/c3ccc(O)c(OC)c3)cc2c1` the growth was -32.4% (active).
In the case of `CCN1CCN(c2ccc(NC(=O)Nc3nc4ccc(-c5ccccc5OC)cc4s3)cc2)CC1`, the growth is reported as -70.1% (active).
In the case of `CCSc1ccc(C2C(Br)C(=O)N2c2cc(OC)c(OC)c(OC)c2)cc1` (stereo not given), the growth is reported as 4.2% (active).
In the case of `C=C(C)[C@@H]1CC[C@]2(C(=O)OCCOCCOCC[P+](c3ccccc3)(c3ccccc3)c3ccccc3)CC[C@]3(C)[C@H](CC[C@@H]4[C@@]5(C)CC[C@H](C)C(C)(C)[C@@H]5CC[C@]43C)[C@@H]12`, the growth is reported as -77.4% (active).
